Records with an inconclusive call do not appear. Activity calls are given as the source filed them. Calls follow the shape of the dose curve; as a rule, active = well fitted cell-killing curve with a large enough effect (not every such curve was filed as active); inconclusive = small, poorly fitted or top-dose-only effect, or another doubt; inactive = no such curve, though single readings can be large or run the other way.
experiment: qHTS Assay for Agonists of the Relaxin Receptor RXFP1: Cytotoxicity SAR; details: HEK293-RXFP1 viability, ATPLite luminescence, 72 h; series mostly up to 78.1 µM; activity change, negative = cytotoxicity: at the top concentration
Text: The relaxin hormone is involved in the variety of biological functions in normal tissues and diseases. The role of relaxin is well-established in female reproduction and parturition, mammary gland and endometrial development, maintenance of myometrial quiescence during pregnancy. Relaxin signaling through its G protein-coupled receptor (GPCR) RXFP1 results in ECM remodeling through regulation of collagen deposition, cell invasiveness, proliferation and overall tissue homeostasis. […] Recombinant human relaxin (rhRlx) is currently being tested in clinical trials as a protective agent in congestive heart failure, in treating severe preeclampsia, and as an anti-fibrotic agent in systemic sclerosis. In the primary screen, upon relaxin binding RXFP1 activation leads to the activation of adenylate cyclase (AC) via Gs. cAMP will activate PKA, which phosphorylates many signaling proteins. Thus, detection of cAMP increase is an easy and reliable indication of relaxin receptor activation. To screen for agonists of the relaxin receptor, a HEK293T cell line stably transfected with RXFP1 was used. RXFP1 activation was assayed by changes in cAMP levels as detected with a time-resolved fluorescence energy transfer (TR-FRET) cAMP detection kit. We conducted this followup assay to measure the effect of the lead candidates on cell health by measuring ATP levels (ATPLite). NIH Chemical Genomics Center [NCGC] NIH Molecular Libraries Probe Production Centers Network [MLPCN] MLPCN Grant: R03 MH085705-01A1 Assay Submitter (PI): Alexander Agoulnik
In this assay, the luciferase enzyme catalyzes the conversion of the added substrate D-luciferin to oxyluciferin and light with ATP. Thus, the emitted light is proportional to the ATP concentration. To evaluate the cytotoxic properties of the compounds, HEK293-RXFP1 cells were incubated with compounds for 72 h in growth media (DMEM 10% FBS, 1x Pen/Strep, 0.5 mg/mL G418) in 384-well format. After compound incubation, the levels of ATP in each well were measured with the addition of the ATPLite assay reagent.

| SMILES | Potency | activity change, negative = cytotoxicity |
| --- | --- | --- |
| O=C(Nc1cccc(C(F)(F)F)c1)c1ccccc1NC(=O)C1CCCCCC1 | 5.93 µM (active) | – |
| O=C(NCc1ccco1)c1ccccc1NC(=O)c1ccccc1NC(=O)C1CCCCC1 | – | -43.9% (inactive) |
| O=C(Nc1cccc(C(F)(F)F)c1)c1ccccc1NC(=O)c1ccccc1OC(F)(F)F | – | -38% (inactive) |
| CC(C)Oc1ccccc1C(=O)Nc1ccccc1C(=O)Nc1cccc(S(=O)(=O)C(F)(F)F)c1 | 9.4 µM (active) | – |
| CCCOc1ccccc1C(=O)Nc1ccccc1C(=O)Nc1cccc(S(=O)(=O)C(F)(F)F)c1 | 9.4 µM (active) | – |
| CCOc1ccccc1-c1nc2c(C(=O)Nc3cccc(S(=O)(=O)C(F)(F)F)c3)cccc2[nH]1 | – | 3.81% (inactive) |
| CCCCOc1ccccc1C(=O)Nc1ccccc1C(=O)Nc1cccc(S(=O)(=O)C(F)(F)F)c1 | – | -59.1% (inactive) |

— PubChem BioAssay AID602288 (National Center for Advancing Translational Sciences (NCATS), 2012)
